Experimental data: PubChem BioAssay (NCATS)
Records with an inconclusive call do not appear. Active and inactive are the calls of the source. Unless noted, calls come from the whole dose curve; as a rule, active = well fitted curve in the direction sought with a large enough effect; inconclusive = small, poorly fitted or top-dose-only effect, or another doubt; inactive = no such curve, though single readings can be large; an effect the other way counts as inactive or inconclusive.

How the values were obtained:
[1] = target: Catechol O-methyltransferase (Homo sapiens) (UniProt P21964); assay: Confirmatory Screen for Target Class Profiling of Small Molecule Inhibitors of Methyltransferases (AID 1745852); details: MTase-Glo luminescence, SAH detection, recombinant enzyme; measured here: COMT max response; stronger effect = lower value; for activity change, negative = inhibition: % is set by controls: 0 for no effect and ±100 for the full control effect
Catechol O-methyltransferase (Homo sapiens), sequence (P21964 whole entry, looked up): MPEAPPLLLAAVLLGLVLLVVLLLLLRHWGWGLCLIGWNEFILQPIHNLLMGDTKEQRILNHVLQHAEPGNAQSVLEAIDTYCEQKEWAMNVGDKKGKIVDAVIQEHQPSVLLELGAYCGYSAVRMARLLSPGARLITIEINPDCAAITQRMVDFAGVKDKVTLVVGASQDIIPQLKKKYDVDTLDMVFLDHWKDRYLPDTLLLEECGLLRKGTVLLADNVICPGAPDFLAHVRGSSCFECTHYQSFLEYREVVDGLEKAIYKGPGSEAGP

[2] = target: Guanidinoacetate N-methyltransferase (Homo sapiens) (UniProt Q14353); assay: as above; details: activity change, negative = inhibition: at 57.3 µM (top of the series) unless noted
[3] = target: Nicotinamide N-methyltransferase (Homo sapiens) (UniProt P40261); assay: as above; details: MTase-Glo luminescence, SAH detection, recombinant enzyme; measured here: NNMT max response; stronger effect = lower value
Nicotinamide N-methyltransferase (Homo sapiens), sequence (P40261 whole entry, looked up): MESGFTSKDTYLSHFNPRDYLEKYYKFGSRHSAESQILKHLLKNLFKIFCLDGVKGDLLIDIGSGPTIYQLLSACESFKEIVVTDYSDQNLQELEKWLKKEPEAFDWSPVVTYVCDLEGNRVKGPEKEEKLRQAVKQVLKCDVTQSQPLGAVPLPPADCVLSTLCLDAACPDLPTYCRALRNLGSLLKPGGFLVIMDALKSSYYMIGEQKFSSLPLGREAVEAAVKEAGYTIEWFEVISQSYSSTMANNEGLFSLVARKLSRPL

[4] = target: Phenylethanolamine N-methyltransferase (Homo sapiens) (UniProt P11086); assay: as above; details: MTase-Glo luminescence, SAH detection, recombinant enzyme; measured here: PNMT max response; stronger effect = lower value
Phenylethanolamine N-methyltransferase (Homo sapiens), sequence (P11086 whole entry, looked up): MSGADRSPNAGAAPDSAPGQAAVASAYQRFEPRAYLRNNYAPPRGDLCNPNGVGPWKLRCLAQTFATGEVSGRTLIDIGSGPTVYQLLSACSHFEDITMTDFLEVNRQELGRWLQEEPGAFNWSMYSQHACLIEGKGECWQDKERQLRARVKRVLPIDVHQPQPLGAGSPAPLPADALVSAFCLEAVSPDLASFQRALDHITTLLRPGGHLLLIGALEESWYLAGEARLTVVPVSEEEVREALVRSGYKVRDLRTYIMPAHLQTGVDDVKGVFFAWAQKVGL

[5] = target: DNA repair nuclease/redox regulator APEX1 (Homo sapiens) (UniProt P27695); assay: qHTS Validation Assay for Inhibitors of the Human Apurinic/apyrimidinic Endonuclease 1 (APE1) (AID 1705;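 note: TAMRA fluorescence gain over two minutes as APE1 cuts a quenched THF abasic duplex; % is set by controls: 0 for no effect and ±100 for the full control effect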)
In short: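 qHTS, 1536-well. APE1 + cpd 15 min RT → 50 nM TAMRA/BHQ-2 THF-abasic dsDNA substrate → kinetic fluorescence, 3 reads/60 s; delta(read3−read1) = reaction progress. No-enzyme buffer = negative control.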

[6] = Counterscreen for APE1 Inhibitors: Fluorescent Dye Displacement Validation Assay (AID 1707);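 note: plate controls were ThO with dsDNA and no compound for no effect and ThO without dsDNA for full effect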
In short: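 Loss of Thiazole Orange fluorescence marks promiscuous DNA binders. The dye (250 nM) is mixed with 50 nM abasic-site dsDNA in pH7.5 Tris buffer containing MgCl2, then compounds are added and emission is read once.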

[7] = qHTS for differential inhibitors of proliferation of Plasmodium falciparum line 7G8 (AID 1815);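 note: potency is the fitted concentration of half-maximal effect; parasite growth measured after three days of incubation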
[8] = qHTS for differential inhibitors of proliferation of Plasmodium falciparum line GB4 (AID 1816); details: Potency: Plasmodium falciparum GB4 proliferation inhibition;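 note: potency is the fitted concentration of half-maximal effect; parasite growth measured after 72 h incubation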
[9] = qHTS for differential inhibitors of proliferation of Plasmodium falciparum line 3D7 (AID 1876); note: potency is the fitted concentration of half-maximal effect
[10] = qHTS for differential inhibitors of proliferation of Plasmodium falciparum line D10 (AID 1877);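 note: potency is the fitted concentration of half-maximal effect; parasites grown with compound for 72 h before DNA staining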
[11] = qHTS for differential inhibitors of proliferation of Plasmodium falciparum line Dd2 (AID 1882); details: Potency: Plasmodium falciparum Dd2 proliferation inhibition; note: potency is the fitted concentration of half-maximal effect; nearly all actives have a fitted effect of over 65% in size
In short: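 SYBR Green DNA fluorescence (ex 485, em 535 nm) after overnight lysis quantifies parasite growth; compound exposure lasted 72 h at 37 C on infected red cells at 2.5% hematocrit, 0.3% parasitemia (final). Artemisinin 0.29 uM and vehicle wells define normalization.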

[12] = qHTS for differential inhibitors of proliferation of Plasmodium falciparum line W2 (AID 1883); details: Potency: Plasmodium falciparum W2 proliferation inhibition;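 note: potency is the fitted concentration of half-maximal effect; parasites grown with compound for 72 h before lysis and staining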
[13] = qHTS for differential inhibitors of proliferation of Plasmodium falciparum line HB3 (AID 1886); details: Potency: Plasmodium falciparum HB3 proliferation inhibition;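 note: potency is the fitted concentration of half-maximal effect; parasites grown with compound for 72 h before SYBR Green readout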
[14] = qHTS Assay for Modulators of Human Peripheral Myelin Protein 22 (PMP22) Expression/Activity (AID 1967; active = well fitted curve in the direction sought with a large enough effect in the signal ratio; the % refers to the signal ratio;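 note: 0% = untreated cells and 100% end not stated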)
In short: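 Luminescence ratio of Pmp22 promoter-driven green luciferase to EF-alpha-driven red luciferase, in engineered mouse MSC80 Schwann cells, served as read-out. Compounds were incubated 24h; untreated cells defined 0% Activity; curves were classified by r2, magnitude and activity.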

[15] = target: Ferritin light chain (Equus caballus) (UniProt P02791); assay: qHTS Validation Assay for Identification of Novel General Anesthetics (AID 2323); note: % is set by controls: 0 for no effect and ±100 for the full control effect
In short: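 Fluorescence at 535 nm (excitation 380 nm) reported loss of 1-AMA binding to horse-spleen apoferritin (10 uM) in PBS with 50% saturated 1-aminoanthracene, after 10 min room-temperature incubation with compound; values from Hill fits of normalized response.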

[16] = target: ATP-dependent DNA helicase Q1 (Homo sapiens) (UniProt P46063); assay: qHTS Validation Assay for Inhibitors of RecQ-Like Dna Helicase 1 (RECQ1) (AID 2353);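 note: plate controls were DMSO vehicle for no effect and enzyme-free control for full effect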
ATP-dependent DNA helicase Q1 (Homo sapiens), sequence (P46063 whole entry, looked up): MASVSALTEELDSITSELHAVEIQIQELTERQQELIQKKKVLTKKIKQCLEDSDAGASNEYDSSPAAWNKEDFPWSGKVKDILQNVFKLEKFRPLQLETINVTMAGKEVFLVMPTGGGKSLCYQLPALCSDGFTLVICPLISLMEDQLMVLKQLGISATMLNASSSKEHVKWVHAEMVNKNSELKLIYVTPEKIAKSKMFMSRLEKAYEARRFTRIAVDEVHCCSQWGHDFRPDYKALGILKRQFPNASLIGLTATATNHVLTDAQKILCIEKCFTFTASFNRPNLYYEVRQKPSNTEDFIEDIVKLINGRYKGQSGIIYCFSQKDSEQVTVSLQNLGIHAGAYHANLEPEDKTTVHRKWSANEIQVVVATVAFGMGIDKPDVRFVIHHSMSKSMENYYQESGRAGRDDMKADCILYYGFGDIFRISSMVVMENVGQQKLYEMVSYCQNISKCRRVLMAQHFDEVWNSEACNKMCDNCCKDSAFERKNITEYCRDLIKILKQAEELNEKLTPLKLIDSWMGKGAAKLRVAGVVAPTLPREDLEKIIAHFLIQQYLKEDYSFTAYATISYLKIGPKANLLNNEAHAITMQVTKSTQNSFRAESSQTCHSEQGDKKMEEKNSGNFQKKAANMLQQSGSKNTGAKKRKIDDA
In short: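 RECQ1T1 50 nM; forked duplex (20 bp + 30-nt ss tails) 200 nM, ATP 2 mM final; pH 8.0, 2 mM MgCl2, 2.5 ug/ml poly(dI-dC); 15 min compound preincubation; discontinuous kinetic read over 2 h at RT.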

[17] = target: RecQ-like DNA helicase BLM (Homo sapiens) (UniProt P54132); assay: qHTS Validation Assay for Inhibitors of Bloom's syndrome helicase (BLM) (AID 2364);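 note: plate controls were DMSO vehicle for no effect and enzyme-free control for full effect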
RecQ-like DNA helicase BLM (Homo sapiens), sequence (P54132 whole entry, looked up): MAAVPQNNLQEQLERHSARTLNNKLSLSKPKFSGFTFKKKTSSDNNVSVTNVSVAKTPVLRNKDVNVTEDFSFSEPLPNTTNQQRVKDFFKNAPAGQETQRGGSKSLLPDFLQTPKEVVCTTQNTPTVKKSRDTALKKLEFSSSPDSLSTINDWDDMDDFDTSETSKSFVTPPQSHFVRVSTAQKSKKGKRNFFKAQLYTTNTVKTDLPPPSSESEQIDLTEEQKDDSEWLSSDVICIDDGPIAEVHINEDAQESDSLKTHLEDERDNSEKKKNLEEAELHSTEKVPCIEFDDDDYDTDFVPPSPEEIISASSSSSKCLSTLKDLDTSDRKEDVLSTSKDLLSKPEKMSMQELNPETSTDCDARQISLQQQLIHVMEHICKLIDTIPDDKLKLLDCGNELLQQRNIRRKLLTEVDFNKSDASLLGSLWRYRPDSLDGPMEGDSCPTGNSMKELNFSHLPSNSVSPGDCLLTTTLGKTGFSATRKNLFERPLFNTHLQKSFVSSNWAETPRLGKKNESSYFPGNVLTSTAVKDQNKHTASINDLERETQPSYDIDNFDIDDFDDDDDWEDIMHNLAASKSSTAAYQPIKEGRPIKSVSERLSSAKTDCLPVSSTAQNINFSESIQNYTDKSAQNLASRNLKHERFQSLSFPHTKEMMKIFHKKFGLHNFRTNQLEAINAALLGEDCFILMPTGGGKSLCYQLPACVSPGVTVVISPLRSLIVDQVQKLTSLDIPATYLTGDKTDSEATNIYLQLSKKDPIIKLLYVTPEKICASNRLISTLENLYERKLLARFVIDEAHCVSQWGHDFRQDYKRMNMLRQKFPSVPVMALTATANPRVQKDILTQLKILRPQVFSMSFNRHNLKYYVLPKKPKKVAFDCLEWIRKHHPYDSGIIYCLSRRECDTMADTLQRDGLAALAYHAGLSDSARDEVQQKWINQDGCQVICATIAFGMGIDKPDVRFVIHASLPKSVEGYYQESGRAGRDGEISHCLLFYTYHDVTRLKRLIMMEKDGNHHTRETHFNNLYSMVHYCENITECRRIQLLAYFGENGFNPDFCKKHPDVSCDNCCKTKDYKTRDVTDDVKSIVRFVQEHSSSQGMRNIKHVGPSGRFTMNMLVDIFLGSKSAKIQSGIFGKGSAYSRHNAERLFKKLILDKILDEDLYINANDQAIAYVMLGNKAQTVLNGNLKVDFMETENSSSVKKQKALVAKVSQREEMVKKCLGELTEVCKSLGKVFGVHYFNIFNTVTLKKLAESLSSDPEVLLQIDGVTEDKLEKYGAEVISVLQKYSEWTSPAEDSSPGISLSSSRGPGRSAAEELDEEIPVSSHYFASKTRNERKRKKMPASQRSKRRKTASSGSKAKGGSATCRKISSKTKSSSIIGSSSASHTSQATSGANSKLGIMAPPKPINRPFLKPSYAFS
In short: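 BLM 50 nM in 25 mM Tris-HCl pH 8.0, 5 mM NaCl, 2 mM MgCl2, 1 mM DTT, 0.01% Tween-20, 2.5 ug/ml poly(dI-dC); 15 min cpd preinc, RT. Start: 200 nM forked DNA + 2 mM ATP (final). TAMRA read, 2 reads 2 h apart.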

[18] = Quantitative high throughput screen for delayed death inhibitors of the malarial parasite plastid, 96 hour incubation (AID 488745); note: potency is the fitted concentration of half-maximal effect; nearly all actives have a fitted effect of over 70% in size
In short: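 Decreased firefly luciferase luminescence indicates inhibited growth of reporter-integrated P. falciparum after two generations (96 h, 37 C, 5% CO2). Infected erythrocytes at 0.1% parasitemia, 2% hematocrit, in Albumax-supplemented RPMI 1640.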

[19] = Quantitative high throughput screen for delayed death inhibitors of the malarial parasite plastid, 48 hour incubation (AID 488752); note: potency is the fitted concentration of half-maximal effect; nearly all actives have a fitted effect of over 65% in size
In short: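 One-generation (48 h) growth assay: a decrease in luciferase signal from an integrated reporter in P. falciparum-infected red cells (0.1% parasitemia, 2% hematocrit) after compound exposure at 37 C indicates parasite inhibition.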

[20] = target: M-phase phosphoprotein 8 (Homo sapiens) (UniProt Q99549); assay: qHTS Validation Assay for Inhibitors for MPP8 Chromodomain Interactions with Methylated Histone Tails (AID 488949);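 note: 50 nM MPP8 with 50 nM peptide preformed then compounds added for 30 min; AlphaScreen signal from MPP8 chromodomain bound to biotinylated H3K9me3 peptide; top concentration of the series differs between compounds; % is set by controls: 0 for no effect and ±100 for the full control effect; nearly all actives have a fitted effect of over 55% in size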
M-phase phosphoprotein 8 (Homo sapiens), sequence (Q99549 whole entry, looked up): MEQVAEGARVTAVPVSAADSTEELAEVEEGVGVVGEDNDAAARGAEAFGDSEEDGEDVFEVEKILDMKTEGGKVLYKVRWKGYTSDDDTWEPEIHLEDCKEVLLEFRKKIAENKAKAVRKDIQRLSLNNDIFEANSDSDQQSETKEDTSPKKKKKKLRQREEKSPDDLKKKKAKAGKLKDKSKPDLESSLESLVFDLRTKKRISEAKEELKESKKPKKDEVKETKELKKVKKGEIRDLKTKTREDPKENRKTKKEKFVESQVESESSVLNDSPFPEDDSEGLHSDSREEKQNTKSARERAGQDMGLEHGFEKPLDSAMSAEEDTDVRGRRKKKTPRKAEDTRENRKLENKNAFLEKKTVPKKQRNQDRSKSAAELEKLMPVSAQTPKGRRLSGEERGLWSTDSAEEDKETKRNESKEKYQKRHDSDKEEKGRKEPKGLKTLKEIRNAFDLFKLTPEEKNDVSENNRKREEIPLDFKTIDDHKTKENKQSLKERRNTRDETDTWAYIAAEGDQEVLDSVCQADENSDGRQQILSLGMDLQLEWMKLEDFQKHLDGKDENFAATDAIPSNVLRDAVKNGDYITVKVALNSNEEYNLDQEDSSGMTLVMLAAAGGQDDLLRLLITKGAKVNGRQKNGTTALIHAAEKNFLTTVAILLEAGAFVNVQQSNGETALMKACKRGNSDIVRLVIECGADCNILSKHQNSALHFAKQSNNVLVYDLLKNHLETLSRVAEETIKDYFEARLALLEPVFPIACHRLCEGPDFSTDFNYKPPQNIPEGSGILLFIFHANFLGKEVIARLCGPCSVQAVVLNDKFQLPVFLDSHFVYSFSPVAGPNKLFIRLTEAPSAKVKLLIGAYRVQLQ
In short: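 50 nM MPP8 + 50 nM b-H3K9me3 peptide, PBS pH 7.4/0.01% Tween-20, 30 min RT; + cpd 30 min RT; + AlphaScreen donor/Ni-chelate acceptor beads 10 ug/mL final, 30 min dark; luminescence read.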

[21] = target: Transient receptor potential cation channel subfamily V member 1 (Homo sapiens) (UniProt Q8NER1); assay: HTS Assay for Compounds that Act as Enhancers of the Vanilloid Receptor 1 (AID 488979); note: 0% is about no effect
In short: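 TRPV1-expressing cells loaded with Fluo-8 calcium dye; compounds added and calcium influx read kinetically for 3 min (agonist phase), then capsaicin at EC20 added and read 2 min more for enhancement. Fluorescence ex 480/em 520 nm.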

[22] = target: Thyrotropin-releasing hormone receptor (Homo sapiens) (UniProt P34981); assay: qHTS for Small Molecule Agonists and Allosteric Enhancers of Human TRH Receptor: Validation Screen for Agonists (AID 493127;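 active = calcium activation more than 3 SD above the typical response in the agonist read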;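 note: intracellular calcium rise by fluo-8 fluorescence before TRH EC20 addition; 0% is about no effect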); details: TRH receptor agonist cell assay; at 2 µM; stronger effect = higher value
In short: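 Compound-evoked intracellular calcium release in fluo-8-loaded TRHR cells, read kinetically on FDSS (Ex 480/Em 530, 1 s/cycle) after 23 nL pintool transfer. Agonist phase preceded 10 nM TRH EC20 addition.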

[23] = target: Galactokinase (Homo sapiens) (UniProt P51570); assay: qHTS Validation Assay for Inhibitors of Human Galactokinase (GALK) (AID 493189); note: 0% is about no effect
In short: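 5 nM GALK / 100 uM galactose / 35 uM ATP, 20 mM HEPES pH8.0, 5 mM MgCl2, 60 mM NaCl, 1 mM DTT, 0.01% BSA (final). RT 1 h; Kinase-Glo Plus luminescence.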

[24] = target: Voltage-gated inwardly rectifying potassium channel KCNH2 (Homo sapiens) (UniProt Q12809); assay: qHTS Assay for Small Molecule Inhibitors of the Human hERG Channel Activity (AID 588834);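 note: top concentration of the series differs between compounds; % is set by controls: 0 for no effect and ±100 for the full control effect; lower thallium flux fluorescence means stronger hERG block; nearly all actives have a fitted effect of over 50% in size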
Voltage-gated inwardly rectifying potassium channel KCNH2 (Homo sapiens), sequence (Q12809 whole entry, looked up): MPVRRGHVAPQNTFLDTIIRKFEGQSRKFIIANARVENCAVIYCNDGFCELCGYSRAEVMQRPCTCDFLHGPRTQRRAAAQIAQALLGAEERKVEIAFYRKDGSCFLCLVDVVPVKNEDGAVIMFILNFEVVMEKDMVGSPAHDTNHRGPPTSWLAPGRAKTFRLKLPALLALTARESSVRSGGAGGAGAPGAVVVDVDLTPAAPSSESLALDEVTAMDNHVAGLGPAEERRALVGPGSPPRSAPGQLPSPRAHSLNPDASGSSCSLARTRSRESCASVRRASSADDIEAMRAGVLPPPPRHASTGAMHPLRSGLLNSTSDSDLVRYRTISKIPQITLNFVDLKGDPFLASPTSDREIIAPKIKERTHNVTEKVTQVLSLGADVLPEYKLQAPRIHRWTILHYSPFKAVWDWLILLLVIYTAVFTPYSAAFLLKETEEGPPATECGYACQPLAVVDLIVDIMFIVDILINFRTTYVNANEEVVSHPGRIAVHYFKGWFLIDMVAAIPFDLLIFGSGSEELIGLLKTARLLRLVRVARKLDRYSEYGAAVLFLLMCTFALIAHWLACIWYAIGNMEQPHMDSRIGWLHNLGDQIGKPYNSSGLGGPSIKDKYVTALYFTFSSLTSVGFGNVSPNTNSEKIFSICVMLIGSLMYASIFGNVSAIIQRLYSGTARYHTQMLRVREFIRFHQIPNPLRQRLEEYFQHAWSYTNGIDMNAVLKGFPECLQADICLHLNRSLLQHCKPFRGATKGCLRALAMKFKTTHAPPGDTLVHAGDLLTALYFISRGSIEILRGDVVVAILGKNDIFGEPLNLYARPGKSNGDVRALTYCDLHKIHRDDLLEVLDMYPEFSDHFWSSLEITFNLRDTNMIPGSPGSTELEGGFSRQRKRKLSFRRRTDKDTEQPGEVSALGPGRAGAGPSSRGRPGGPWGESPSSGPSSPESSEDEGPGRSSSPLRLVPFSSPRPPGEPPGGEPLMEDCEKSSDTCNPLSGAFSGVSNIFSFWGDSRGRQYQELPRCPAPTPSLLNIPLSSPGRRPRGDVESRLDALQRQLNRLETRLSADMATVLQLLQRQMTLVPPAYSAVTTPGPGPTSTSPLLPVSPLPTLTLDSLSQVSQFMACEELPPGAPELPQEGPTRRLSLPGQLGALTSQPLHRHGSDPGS
In short: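 Step 1: BacMam hERG transduction of U2OS, 4 hrs RT. Step 2: overnight 37 °C, plate 2000 cells/well, 4 hr. Step 3: FluxOR load, compound 10 min, stimulate, read fluorescence.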

## Cc1cnc(CCNC(=O)Nc2ccc3c(c2)OCCO3)n1C1CCC1
[1]
  activity: 2.74%
[2]
  activity change, negative = inhibition: -0.0713%
[3]
  activity: -5.7%
[4]
  activity: 1.37%

## O=c1c2ccccc2n2c(-c3ccc(F)c(F)c3)nnc2n1Cc1ccccc1Cl
[1]
  activity: -2.11%
[2]
  activity change, negative = inhibition: 0%
[3]
  activity: -2.95%
[4]
  activity: -3.63%

## CCn1cc(CN2CCCC23CCN(c2cc(C)nc4ccccc24)CC3)c(C)n1
[1]
  activity: 3.11%
[2]
  activity change, negative = inhibition: 4.01%
[3]
  activity: -3.44%
[4]
  activity: 6.12%

## O=C(CCc1nnc2n(Cc3ccccc3Cl)c(=O)c3ccccc3n12)N1CCC(N2CCCCC2)CC1
[1]
  activity: 0%
[2]
  activity change, negative = inhibition: 0.582%
[3]
  activity: -1.92%
[4]
  activity: 0%

## C[C@H]1c2cccc(O)c2C(O)=C2C(=O)[C@]3(O)C(O)=C(C(N)=O)C(=O)C(N(C)C)[C@@H]3[C@@H](O)C21 (stereo partly specified)
[5]
  Potency: inactive
[6]
  outcome: inactive
[7]
  Potency: 4.47 µM (active)
[8]
  Potency: 8.91 µM (active)
[9]
  Potency: 1 µM (active)
[10]
  Potency: 11.2 µM (active)
[11]
  Potency: 5.01 µM (active)
[12]
  Potency: 1 µM (active)
[13]
  Potency: 6.31 µM (active)
[14]
  outcome: inactive
[15]
  outcome: inactive
[16]
  outcome: inactive
[17]
  Potency: inactive
[18]
  Potency: 370 nM (active)
[19]
  Potency: 6.57 µM (active)
[20]
  Potency: inactive
[21]
  outcome: inactive
[22]
  activation: -0.125% (inactive)
[23]
  outcome: inactive
[24]
  Potency: inactive
